PubChem BioAssay (NCI)
The panel holds about 83,000 compounds, 20% with a hit somewhere; the sample as a whole holds those more often.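 Assay: single dose, 48 h. Readout: percent growth (0 = no net growth; negative = cell death). Active: <10.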 Values without a mark were called inactive. Activity calls are given as the source filed them.

Key:
Assay in all cases: NCI-60 one-dose screen, 48 h (100 = growth as untreated, 0 = no growth, -100 = all killed)
Details in all cases: 10 µM
[1] = system: HCT-15 colon
[2] = system: HT29 colon
[3] = system: SNB-75 CNS
[4] = system: SNB-19 CNS
[5] = system: U251 CNS
[6] = system: PC-3 prostate
[7] = system: SK-MEL-5 melanoma
[8] = system: UACC-62 melanoma
[9] = system: LOX IMVI melanoma
[10] = system: SK-MEL-28 melanoma

| SMILES | growth [1] | growth [2] | growth [3] | growth [4] | growth [5] | growth [6] | growth [7] | growth [8] | growth [9] | growth [10] |
| --- | --- | --- | --- | --- | --- | --- | --- | --- | --- | --- |
| Cc1c(C(=O)N[C@H](CO)Cc2ccccc2)[nH]c2ccc(Cl)cc2c1=O | 100% | 90.1% | 99.9% | 106% | 92.7% | 97.6% | 99% | 92.9% | 97.9% | 114% |
| COc1cc(N=C2C(=O)N(Cc3ccccc3)c3ccccc32)cc(OC)c1OC | 95.3% | 103% | 82.6% | 95.1% | 94.2% | 97.8% | 94.2% | 90.8% | 86.9% | 113% |
| C=CCn1c(C)nc2cc(Nc3nc(Nc4ccc5nc(C)n(CC=C)c5c4)c4ccccc4n3)ccc21 | -76.2% (active) | -69.4% (active) | -96.7% (active) | -66.1% (active) | -90.7% (active) | -91.7% (active) | -95.2% (active) | -83.3% (active) | -83.3% (active) | -88% (active) |
| CCOCC[P+](c1ccccc1)(c1ccccc1)c1ccccc1 | 98.8% | 34.2% | 46.7% | 48% | 38.3% | 33.4% | 21.6% | 33% | 52.5% | 67.9% |
| COc1cc(/C=C2\C(=O)Nc3cc(C)c(O)cc32)cc(OC)c1OC | 33.7% | 22.4% | 55.1% | 71.6% | 44.5% | 33.5% | 47% | 57.9% | 45.7% | 73.2% |
| Cc1cc(C#Cc2ccccc2)ccc1-n1c(/C=C/c2cc(O)ccc2O)nc2ccccc2c1=O | -33.6% (active) | 11.8% | 16.2% | 26.6% | 5.85% (active) | 3.46% (active) | -84.5% (active) | -55.6% (active) | -80.6% (active) | -45.3% (active) |
| CCOC(=O)c1cc2c(n1Cc1cc(OC)cc(OC)c1)-c1oncc1CC2 | 21.9% | 5.66% (active) | -0.349% (active) | 38.7% | 23.5% | 27.4% | 24.6% | 40.3% | 49.5% | 33.8% |
| COc1ccccc1S(=O)(=O)Nc1ccc2c(c1)CN(C)C(=O)N2 | 40.8% | 22.8% | 17.5% | 54.1% | 50% | 35.3% | 40.5% | 29.3% | 29.1% | 48.9% |
| CC(=O)Oc1c(C)c(C)c2c(c1C)CCC(C)(CC(=O)OCCCCCCCCCCC[P+](c1ccccc1)(c1ccccc1)c1ccccc1)O2 (stereo not given) | -69.3% (active) | -53.9% (active) | -47.8% (active) | -78.8% (active) | -93.1% (active) | -51% (active) | -96.7% (active) | -86.1% (active) | -92.6% (active) | -86.9% (active) |
| Nc1nc2c(nnn2C2CC(O)C(CO)O2)c(=O)[nH]1 (stereo not given) | 41.6% | 51.4% | 61.8% | 94.3% | 54.3% | 26.5% | 87% | 25% | 19.5% | 87.5% |
| Cc1cc(Nc2cccc(F)c2)nc(NCc2ccccc2)n1 | 15.6% | 22.8% | 50.5% | 29.4% | 11.7% | 1.49% (active) | 33.9% | 16.7% | 18.2% | 43.9% |
| Cc1ncc([N+](=O)[O-])n1CCOc1ccc(C(=O)/C=C/c2ccc(C(F)(F)F)cc2)cc1 | 38.1% | 29.7% | 60.1% | 69.7% | 51.7% | 50.6% | 78.4% | 67.5% | 57.3% | 88.2% |
| CCN(CC)CCCOC(=O)Nc1ccccc1Cl | 111% | 103% | 120% | 104% | 107% | 96.1% | 105% | 109% | 97.6% | 116% |
| S=C(Cc1ccc(-c2ccccc2)cc1)N1CCOCC1 | 104% | 103% | 83.1% | 110% | 96.6% | 76.7% | 92.9% | 87.2% | 92% | 106% |
